Measurements as given in PubChem BioAssay (Tox21).
Several values for one entry are separate records, joined by “and”; a condition that tells them apart may be missing. Equal entries are not always repeated. Inconclusive results are not listed. Unmarked numbers belong to inactive results. Activity calls are given as the source filed them. Calls come from the whole dose curve; as a rule, active = well fitted cell-killing curve with a large enough effect in the repeat runs; inconclusive = weak or mixed curves, or effect the other way; inactive = no such curve, though single readings can be large or run the other way.

Assay: qHTS assay for identifying genotoxic compounds that show differential cytotoxicity against isogenic chicken DT40 cell lines with known DNA damage response pathways - wild type cell line (AID 743012); note: nearly all actives have a fitted effect of over 60% in size
Details: DT40 wild type chicken cells viability, CellTiter-Glo, 40 h; series mostly up to 68.4 µM; activity change, negative = cytotoxicity: at the top concentration
Procedure, shortened: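 Viability by ATP luminescence (CellTiter-Glo, 30 min RT) after 40 h compound treatment at 37 C/5% CO2, using 300 parental DNA repair-proficient DT40 cells per well.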
% is set by controls: 0 for no effect and ±100 for the full control effect; potency is the fitted concentration of half-maximal effect.

Row | Compound | activity change, negative = cytotoxicity | Potency
1 | O=C(O)CP(=O)(O)O | 12.6% | –
2 | O=C(Nc1ccccc1SSc1ccccc1NC(=O)c1ccccc1)c1ccccc1 | – | 2.45 µM (active) and 1.37 µM (active)
3 | CC(N)=O | 5.91% [at 260 µM] | –
4 | NC12CC3CC(CC(C3)C1)C2 | 9.63% | –
5 | Cc1cccc(O)c1C | – | inactive
6 | [Cl][In]([Cl])[Cl] | – | inactive
7 | BrC1CCC(Br)C(Br)CCC(Br)C(Br)CCC1Br (configuration not stated) | – | 46.1 µM (active)
8 | O=C(Oc1ccccc1)c1ccccc1O | – | inactive
9 | CC(C)CCOCc1ccccc1 | -2.88% | –
10 | Cc1ccc(-c2cc(C(F)(F)F)nn2-c2ccc(S(N)(=O)=O)cc2)cc1 | – | 23.7 µM (active) and 27.3 µM (active)
11 | CN(C)c1ccc(C(=C2C=CC(=[N+](C)C)C=C2)c2ccccc2)cc1 | – | 1.06 µM (active) and 13.7 nM (active)
12 | CCCCC/C=C/CC1CC(=O)OC1=O (configuration not stated) | 19.6% | –
13 | C=CC(=O)OCCCCCCOC(=O)C=C | – | 24.3 µM (active)
14 | Cc1occc(=O)c1OC(=O)C(C)C | 2.15% | –
15 | O=C1OC2(c3ccc(O)cc3Oc3cc(O)ccc32)c2ccccc21 | – | inactive
16 | CCC(C)(Oc1ccc(C2(c3ccc(OC(C)(CC)C(=O)O)cc3)CCCCC2)cc1)C(=O)O (configuration not stated) | 15.1% | –

Row | Compound | activity change, negative = cytotoxicity | Potency
17 | O=Cc1ccc(Cl)cc1 | -3.42% | –
18 | Cc1ccnc2c1NC(=O)c1cccnc1N2C1CC1 | – | inactive
19 | O=Nc1ccc(Nc2ccccc2)cc1 | – | 3.88 µM (active) and 3.06 µM (active)
20 | CC1=C(C=O)C(C)(C)CC=C1 | 23.6% [at 95 µM] | –
21 | CC[C@H]1CN2CCc3cc(OC)c(OC)cc3[C@@H]2C[C@@H]1C[C@H]1NCCc2cc(OC)c(OC)cc21 | – | 18.8 nM (active) and 24.4 nM (active)
22 | CC(C)(C)c1cc(C(C)(C)C)c(O)c(C(C)(C)C)c1 | – | inactive
23 | Nc1cc(S(=O)(=O)O)cc2cc(S(=O)(=O)O)cc(O)c12 | – | inactive
24 | CC(C)(C)c1ccccc1 | -8.89% | –
25 | O=C(O)CCc1ccccc1 | 18.5% | –
26 | CCC[C@H](N[C@@H](C)C(=O)N1[C@H](C(=O)O)C[C@@H]2CCCC[C@@H]21)C(=O)OCC | 3.17% | –
27 | CN(C)c1ccc2nc3ccc(=[N+](C)C)cc-3sc2c1 | – | 473 nM (active) and 2.34 µM (active) and 686 nM (active)
28 | CCCCC(CC)COC(=O)CC(C(=O)OCC(CC)CCCC)S(=O)(=O)O (configuration not stated) | -9.13% | –
29 | Nc1nc2ccccc2[nH]1 | -20.8% | –
30 | CC[C@@H](N)CO | -16% [at 95 µM] | –
31 | Cc1cc(C(C)(C)C)c(O)c(C(C)(C)C)c1 | – | inactive
32 | CCN(CC)C(=O)Nc1ccc(OCC(O)CNC(C)(C)C)c(C(C)=O)c1 (configuration not stated) | 1.03% | –
